Hit rate of the full screen: of about 310,000 compounds, about 18,000 (5.8%) were called active. Not shown: some 22% with an inconclusive outcome. What follows is part of a selection rich in actives, with near analogues and random picks from the rest. Entries that show only a call come without a potency. Unmarked numbers belong to inactive results. The call rests on the fitted dose curve; in most records, active means well fitted inhibition curve with a large enough effect; inconclusive means small, poorly fitted or top-dose-only effect, or another doubt; inactive means no such curve, though single readings can be large or run the other way.
Potency means the concentration at half of the fitted maximal effect.

This test can be described thus: Primary qHTS for delayed death inhibitors of the malarial parasite plastid, 48 hour incubation. To be noted: P. falciparum luciferase growth in erythrocytes; series mostly up to 28.7 µM. The text has this:
The goal of this screen is to discover new antimalarial compounds that act by inhibiting the development of the apicoplast in the malarial parasite Plasmodium falciparum. The biochemical processes that make this organelle essential for erythrocytic stage parasites are not well understood. However, antibiotics such as azithromycin and tetracycline, which target the apicoplast translational machinery, have a potent antimalarial effect.
We have developed a cell-based assay that measures parasite growth based on the expression of an integrated copy of a firefly luciferase reporter. To detect small molecules that cause this "delayed death" phenotype, erythrocytes infected with the luciferase-expressing parasites were incubated with compounds for either one or two generations, corresponding to 48 and 96 hours, respectively. Compounds that inhibit parasite growth in the second generation, but not the first, should be enriched in antimalarials that target the apicoplast. Growth inhibition is detected by a decrease in luciferase activity.
Assay Provider: David Fidock and Eric Ekland, Columbia University
Keywords: NIH Roadmap, MLPCN, MLI, MLSMR, qHTS, NCGC, qHTS, malaria, luciferase, viability
Four microliters of culture medium (RPMI 1640 with 0.5% w/v Albumax (GIBCO), 24 mM sodium bicarbonate and 10 ug/mL gentamycin) were dispensed by a Multi-drop Combi into white solid 1536-well plates (Grenier) and 23 nL compound was added by a pin tool. Four microliters of infected erythrocytes (2% hematocrit, 0.1% parasitemia final concentration) in culture medium were dispensed and the plates incubated for 48 hours at 37 C in 5% CO2. Two microliters of luciferase detection reagent was added and luminescence was detected by a ViewLux (PerkinElmer) reader.
Regarding `Cn1nc(-c2ccccc2)c2cc([N+](=O)[O-])ccc21`, the Potency entry was “inactive”.
For `COc1ccc(N2CCC(CNC(=S)Nc3c(C)cccc3C)C2)cc1` (stereo not given), the Potency was 11.7 µM (active).
As for `CCOc1ccccc1N1CCN(C(=O)c2ccc3[nH]c(C)c(C)c3c2)CC1`, the Potency entry was “inactive”.
Still for that read-out and setting: under `S=C(NCCc1ccccc1)N1CCCCC1` stands “inactive”; under `O=[N+]([O-])c1ccccc1S(=O)(=O)Nc1cccc2cccnc12`, 2.33 µM (active).
Same read-out and setting: next, `CC1c2nc3ccccc3n2C(CC(=O)NCCCN2CCOCC2)C(=O)N1Cc1ccccc1` (stereo not given): “inactive”; `COc1ccccc1/C=C/CN1CCC(CO)(Cc2ccccc2)CC1`: 11.7 µM (active); `COc1ccc(CNC(=O)COC(=O)c2c(C)nn(-c3ccccc3)c2C)cc1OC`: “inactive”.
Regarding `Cc1cc(C)c2nc(SCCC#N)nc(C)c2c1`, the Potency entry was “inactive”.
Regarding `O=C(NCc1ccccc1)C(c1ccccc1)N(C(=O)c1csnn1)c1ccc(F)cc1` (stereo not given), the Potency entry is “inactive”.
As to `O=C(Nc1ccccc1N1CCCCC1)c1cccc(F)c1`, the Potency result is “inactive”.
Regarding `CN(CCOc1ccc(Br)cc1)CC(=O)Nc1cccc(S(=O)(=O)NC2=NCCC2)c1`, the Potency entry was “inactive”.
With `CCn1c(SCC(=O)NCC2CCCO2)nc2ccccc21` (stereo not given), the Potency entry is “inactive”.
Same read-out and setting: under `CC1CC(C)CN(C(=O)CCNC(=O)Cn2cnc3ccccc3c2=O)C1` (stereo not given) stands “inactive”; under `O=C(O)C1CSC(c2cccnc2)N1` (stereo not given), “inactive”.
As to `Cc1cccc(NC(=O)C2CCN(C(=O)NC3CCCCC3)CC2)c1`, the Potency result was “inactive”.
The same measure, in the same setting: under `c1ccc(C(c2ccccc2)N2CCN(Cc3nnnn3C3CCCCC3)CC2)cc1` stands 8.28 µM (active); under `Cc1ccc(C(=O)CSc2nnc(Cn3nnc4ccccc43)n2C)cc1`, “inactive”.
Consider `COc1ccc(-c2cc(C(=O)N3CCN(Cc4ccc5c(c4)OCO5)CC3)on2)cc1OC`, for which the Potency entry is “inactive”.
Turning to `Cc1ccc(NC(=O)CCN2C(=O)c3ccccc3C2=O)cc1C`, the Potency result is “inactive”.
Take `CC(C)(C)c1ccc(/C=C2\Oc3c(ccc(O)c3CN3CCN(CCO)CC3)C2=O)cc1`: the Potency is 10.4 µM (active).
Same read-out and setting: under `CC(C)(C)c1ccc(S(=O)(=O)N2CCN(C(=O)c3ccc4c(c3)C(=O)N(Cc3ccncc3)C4=O)CC2)cc1` stands “inactive”; under `CSc1ccccc1NC(=O)c1cnc2sc(C)cn2c1=O`, “inactive”; under `CCCCc1nc2ccccc2c(NC(=O)CN2CCN(C)CC2)c1CCC`, “inactive”.
On to `COc1ccc(/C=C(/NC(=O)c2ccccc2)C(=O)Nc2cccc(C(=O)O)c2)cc1`, for which the Potency result was “inactive”.
Regarding `COc1ccc(S(=O)(=O)Nc2cc(C)on2)cc1NC(C)=O`, the Potency result was “inactive”.
With `Cc1nnc(SCC(=O)Nc2ccc(S(=O)(=O)Nc3ccc(Cl)nn3)cc2)s1`, the Potency entry is “inactive”.
As for `O=[N+]([O-])c1cc([N+](=O)[O-])c2cccnc2c1O`, the Potency entry is “inactive”.
Consider `COc1ccc2c(c1)C(SCC(=O)NCc1ccccc1)CC(C)(C)O2` (stereo not given), for which the Potency result was “inactive”.
On to `Cc1ccc(NS(=O)(=O)c2ccc(C(=O)NCCCN3CCOCC3)cc2)cc1`, for which the Potency result was “inactive”.
As to `COCCN1C(=O)N[C@@H](c2ccccc2)C(C(=O)OC)=C1C`, the Potency entry is “inactive”.
For the compound `Cc1ccc(C(=O)CS(C)(=O)=O)cc1`, the Potency result is “inactive”.
Regarding `CCc1c(C)nc(SCC(=O)NC2CCCC2)[nH]c1=O`, the Potency entry was “inactive”.
For `COc1cccc(/C=N/Nc2cc(C)nc(-c3ccccc3O)n2)c1O`, the Potency is 3.7 µM (active).
Turning to `COc1cc(C(CCN2CCN(c3ccccc3)CC2)c2c(OC)cc(OC)c3ccc(=O)oc23)cc(OC)c1OC` (stereo not given), the Potency was 13.1 µM (active).
On to `COc1cccc(NC(=O)CSc2nnc(-c3cccnc3)o2)c1`, for which the Potency result was “inactive”.
Turning to `COc1ccc(OC)c(C(=O)NC(CC(N)=O)c2ccc(N3CCC(N4CCCCC4)CC3)c([N+](=O)[O-])c2)c1` (stereo not given), the Potency result is “inactive”.
For `O=C(CNC(=O)c1ccccc1)Oc1ccc([N+](=O)[O-])cc1`, the Potency result was “inactive”.
Turning to `COc1ccccc1CSc1nc2ccccc2[nH]1`, the Potency entry was “inactive”.
`O=C(NC1CCCC1)C1CCN(C(=O)Nc2cccc(Cl)c2)CC1`: the Potency entry is “inactive”.
Consider `CNS(=O)(=O)c1ccc(NC(=O)C2CC(=O)N(c3ccc(Cl)cc3)C2)cc1` (stereo not given), for which the Potency result was “inactive”.
In the case of `CCc1cccc(NC(=S)N(CCN(C)C)C2CCN(C(C)C)CC2)c1`, the activity change, negative = inhibition is -29.2% [at 0.00184 µM].
As for `CCC(=O)Nc1ccc2nc(C)n(Cc3ccccc3Cl)c(=O)c2c1`, the Potency is 13.1 µM (active).
With `O=C(COC(=O)c1cnccn1)Nc1ccc(Cl)cc1C(F)(F)F`, the Potency result was “inactive”.
The same measure, in the same setting: under `CC(C)=CCc1c(O)c(CC=C(C)C)c2occ(-c3ccc(O)cc3)c(=O)c2c1O` stands 2.94 µM (active); under `Cc1nn(-c2ccccc2)c2c1c(C)c(CCC(=O)NCC1CCCO1)c(=O)n2C` (stereo not given), “inactive”; under `COc1ccc2c(c1)C(NS(=O)(=O)OCC(Cl)(Cl)Cl)CCC2` (stereo not given), “inactive”.
As for `Cc1ccccc1-n1cc(CNC(=O)C2CCC(=O)N(C3CC3)C2)cn1` (stereo not given), the Potency result is “inactive”.
On to `Cc1ccc(OCC(=O)NCCCNC(=O)c2ccco2)cc1C`, for which the Potency result was “inactive”.
For `CCCOC(=O)c1[nH]c2c(c1C)C(=O)CC(c1cc(OC)c(OC)c(OC)c1)C2` (stereo not given), the Potency is 1.65 µM (active).

Source of the values: PubChem BioAssay AID504832 (National Center for Advancing Translational Sciences (NCATS), 2011).
